Measured values published in PubChem BioAssay (NCI).
Where “and” joins values, the source holds several entries; their conditions need not be identical. Equal entries are not always repeated. About 83,000 compounds went through this panel and 20% of them were active in at least one assay; those are over-represented in the sample as a whole.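 Method: cells in 96-well plates; compound added at one concentration; 48 h incubation; percent growth measured; values under 10 scored active.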 Calls of active or inactive are those of the source.

Columns and labels:
Test in all cases: NCI-60 one-dose screen, 48 h (100 = growth as untreated, 0 = no growth, -100 = all killed)
Settings in all cases: 10 µM unless noted
SK-MEL-2 melanoma = system: SK-MEL-2 melanoma
EKVX NSCLC = system: EKVX NSCLC
SN12C renal = system: SN12C renal
UO-31 renal = system: UO-31 renal
ACHN renal = system: ACHN renal
CAKI-1 renal = system: CAKI-1 renal
A498 renal = system: A498 renal
CCRF-CEM leukemia = system: CCRF-CEM leukemia
MOLT-4 leukemia = system: MOLT-4 leukemia
SR leukemia = system: SR leukemia
RPMI-8226 leukemia = system: RPMI-8226 leukemia
OVCAR-8 ovarian = system: OVCAR-8 ovarian
OVCAR-5 ovarian = system: OVCAR-5 ovarian
OVCAR-4 ovarian = system: OVCAR-4 ovarian
SK-OV-3 ovarian = system: SK-OV-3 ovarian
IGROV1 ovarian = system: IGROV1 ovarian
OVCAR-3 ovarian = system: OVCAR-3 ovarian
HS 578T breast = system: HS 578T breast
NCI/ADR-RES ovarian = system: NCI/ADR-RES ovarian
TK-10 renal = system: TK-10 renal

SMILES	growth (SK-MEL-2 melanoma)	growth (EKVX NSCLC)	growth (SN12C renal)	growth (UO-31 renal)	growth (ACHN renal)	growth (CAKI-1 renal)	growth (A498 renal)	growth (CCRF-CEM leukemia)	growth (MOLT-4 leukemia)	growth (SR leukemia)	growth (RPMI-8226 leukemia)	growth (OVCAR-8 ovarian)	growth (OVCAR-5 ovarian)	growth (OVCAR-4 ovarian)	growth (SK-OV-3 ovarian)	growth (IGROV1 ovarian)	growth (OVCAR-3 ovarian)	growth (HS 578T breast)	growth (NCI/ADR-RES ovarian)	growth (TK-10 renal)
Oc1cccnc1CN1CCOCC1	97.5% (inactive) and 132% (inactive)	105% (inactive) and 91.9% (inactive)	104% (inactive) and 95.6% (inactive)	78.4% (inactive) and 88.4% (inactive)	106% (inactive) and 97.3% (inactive)	105% (inactive) and 89.2% (inactive)	112% (inactive)	103% (inactive) and 88.7% (inactive)	99.1% (inactive) and 107% (inactive)	103% (inactive)	104% (inactive) and 96.7% (inactive)	93.5% (inactive) and 95.3% (inactive)	112% (inactive) and 92.8% (inactive)	94.9% (inactive)	101% (inactive) and 105% (inactive)	106% (inactive) and 109% (inactive)	118% (inactive) and 110% (inactive)	115% (inactive) and 105% (inactive)	–	–
CCCC(=O)Oc1ccc2ccccc2c1	104% (inactive)	101% (inactive)	97% (inactive)	76.8% (inactive)	99% (inactive)	103% (inactive)	103% (inactive)	90.2% (inactive)	92.3% (inactive)	110% (inactive)	–	94.6% (inactive)	117% (inactive)	105% (inactive)	91.8% (inactive)	106% (inactive)	113% (inactive)	92.7% (inactive)	102% (inactive)	–
Cc1c(Cl)c(C)c(Cc2c(C)c(Cl)c(C)c(Cl)c2O)c(O)c1Cl	1.72% (active)	–	8.8% (active)	7.71% (active)	3.3% (active)	4.14% (active)	-21.6% (active)	26.5% (inactive)	16.5% (inactive)	22.7% (inactive)	10% (inactive)	11.4% (inactive)	45.6% (inactive)	13.9% (inactive)	-6.21% (active)	38.8% (inactive)	5.17% (active)	12.1% (inactive)	–	–
O=C(O)C#Cc1ccc(Cl)cc1	98.4% (inactive)	–	98.4% (inactive)	95.6% (inactive)	103% (inactive)	95.4% (inactive)	73.1% (inactive)	103% (inactive)	87.5% (inactive)	100% (inactive)	106% (inactive)	97.6% (inactive)	102% (inactive)	97.5% (inactive)	92.5% (inactive)	98.3% (inactive)	110% (inactive)	–	108% (inactive)	109% (inactive)
COc1ccc(-n2[nH]c3c(cnc4ccccc43)c2=O)cc1	79.5% (inactive) and 111% (inactive)	89% (inactive)	85% (inactive) and 95% (inactive)	70.7% (inactive)	95.9% (inactive) and 107% (inactive)	68.3% (inactive) and 95.9% (inactive)	93.7% (inactive) and 91.9% (inactive)	101% (inactive)	108% (inactive) and 99.9% (inactive)	–	75.7% (inactive) and 106% (inactive)	101% (inactive) and 99.7% (inactive)	107% (inactive) and 108% (inactive)	111% (inactive) and 97.6% (inactive)	105% (inactive) and 99.4% (inactive)	87.6% (inactive) and 115% (inactive)	100% (inactive) and 116% (inactive)	117% (inactive) and 97.5% (inactive)	78.5% (inactive) and 101% (inactive)	–
Cn1c(-c2ccccc2)cc(=O)cc1-c1ccccc1	10.8% (inactive)	–	92.6% (inactive)	79% (inactive)	0.204% (active)	–	106% (inactive)	79.8% (inactive)	81.4% (inactive)	69.5% (inactive)	78.9% (inactive)	80.1% (inactive)	79.2% (inactive)	85.6% (inactive)	92.4% (inactive)	88% (inactive)	122% (inactive)	105% (inactive)	–	91.5% (inactive)
CCOC(=O)C1=CC(=O)CC(C)(C)O1	114% (inactive)	–	110% (inactive) and 102% (inactive)	92.5% (inactive) and 101% (inactive)	–	99.7% (inactive) and 104% (inactive)	108% (inactive) and 105% (inactive)	90% (inactive) and 104% (inactive)	-47.2% (active) and 106% (inactive)	82.1% (inactive) and 114% (inactive)	92.8% (inactive) and 111% (inactive)	114% (inactive) and 106% (inactive)	110% (inactive) and 101% (inactive)	128% (inactive) and 117% (inactive)	108% (inactive) and 114% (inactive)	103% (inactive) and 120% (inactive)	118% (inactive) and 96.9% (inactive)	117% (inactive)	96.9% (inactive) and 110% (inactive)	96.1% (inactive) and 107% (inactive)
O=C1c2ccccc2C(c2ccccc2)C1c1ccccc1 (stereo not given)	91.1% (inactive)	–	93.5% (inactive)	79.4% (inactive)	–	72.3% (inactive)	102% (inactive)	72.2% (inactive)	87.8% (inactive)	86.3% (inactive)	–	103% (inactive)	101% (inactive)	86.1% (inactive)	93.5% (inactive)	91.1% (inactive)	105% (inactive)	106% (inactive)	94.8% (inactive)	–
O=C(NC(CSSCC(NC(=O)OCc1ccccc1)C(=O)O)C(=O)O)OCc1ccccc1 (stereo not given)	95.4% (inactive) and 102% (inactive)	–	83.3% (inactive) and 105% (inactive)	67.6% (inactive) and 98% (inactive)	88.6% (inactive) and 98.9% (inactive)	–	68.2% (inactive) and 99% (inactive)	87.3% (inactive)	52.1% (inactive) and 82% (inactive)	67.8% (inactive) and 77.7% (inactive)	64.7% (inactive) and 95.7% (inactive)	79.5% (inactive) and 103% (inactive)	90.9% (inactive) and 99.3% (inactive)	68.3% (inactive) and 104% (inactive)	107% (inactive) and 83.5% (inactive)	73.1% (inactive) and 106% (inactive)	97.7% (inactive) and 105% (inactive)	99.9% (inactive) and 104% (inactive)	97.2% (inactive) and 101% (inactive)	59.4% (inactive)
Cc1cc(NC(=O)NC(=O)c2ccccc2N(C)C)ccc1Oc1ncc(Br)cn1	48% (inactive) and 60.5% (inactive)	–	51.6% (inactive) and 51.3% (inactive)	24.2% (inactive) and 56.1% (inactive)	–	–	15.2% (inactive) and 10.6% (inactive)	4.54% (active) and 17.5% (inactive)	19.5% (inactive) and 26.5% (inactive)	11.9% (inactive) and 22.4% (inactive)	-9.68% (active) and 20.4% (inactive)	51.9% (inactive)	34.1% (inactive) and 78.5% (inactive)	15.8% (inactive) and 48.7% (inactive)	45% (inactive) and 59.9% (inactive)	-12% (active) and 54.7% (inactive)	0.0582% (active) and 16.2% (inactive)	23.8% (inactive) and 40% (inactive)	5.74% (active) and 23.3% (inactive)	36.5% (inactive) and 63.1% (inactive)
O=[N+]([O-])c1ccc(N2CCN=N2)cc1	92.2% (inactive)	85.7% (inactive)	88.9% (inactive)	64.3% (inactive)	64.9% (inactive)	79.4% (inactive)	72.3% (inactive)	91.2% (inactive)	90.8% (inactive)	78.6% (inactive)	–	88% (inactive)	87.7% (inactive)	95.9% (inactive)	89.6% (inactive)	96.1% (inactive)	99.8% (inactive)	101% (inactive)	100% (inactive)	–
CC(=O)Nc1ccc2oc(=O)ccc2c1	101% (inactive)	–	95.6% (inactive)	91.3% (inactive)	113% (inactive)	–	89.9% (inactive)	109% (inactive)	98.6% (inactive)	82.3% (inactive)	104% (inactive)	106% (inactive)	102% (inactive)	106% (inactive)	102% (inactive)	105% (inactive)	110% (inactive)	109% (inactive)	–	111% (inactive)
